# Data published in the supplement of paper PMC4894684.
# Where a name gives a salt, the structure may show the parent alone. ± gives the standard deviation of the averaged measurements. About 15 (2%) of roughly 1,000 compounds showed an effect of 50% or more. The entries come from a sample that favours strong results as a whole.
# System: HFF
# Experiment: uninfected host cell viability relative to vehicle control; higher = less host cell toxicity
# Details: 5 µM; 72 h; oxygen 21 %
row,SMILES,uninfected host cell viability [%]
1,COC1(C[S@+]([O-])c2ccccc2)CCN(CCc2c[nH]c3ccc(F)cc23)CC1,80.8 ± 2.7
2,CN1Cc2ccccc2[C@@H]2c3cccc4[nH]cc(c34)C[C@H]21,86.3 ± 3.7
3,Cc1[nH]c2ccc(Cl)cc2c1C1=CCNCC1,75.1 ± 2
4,CCOC(=O)c1ncc2[nH]c3ccc(OCc4ccccc4)cc3c2c1COC,103 ± 4.4
5,CCN(CC)CCO[C@H]1CC[C@@]2(C)C(=CC[C@@H]3[C@@H]2CC[C@]2(C)C(=O)CC[C@@H]32)C1,104 ± 3.5
6,CC(C)C[C@@H](N)C1(c2ccc(Cl)cc2)CCC1,91.72 ± 0.29
7,N#Cc1ccc(N2CCN(C(=O)COc3ccc4[nH]cc(CCN)c4c3)CC2)cc1 [Donitriptan hydrochloride],98.31 ± 0.13
8,O=C1/C(=C/c2ccccc2)C[C@@]2(O)[C@H]3Cc4ccc(O)c5c4[C@@]2(CCN3CC2CC2)[C@H]1O5 [BNTX maleate],22.2 ± 1.1
9,N[C@H](C(=O)O)c1cc(O)no1 [Ibotenic acid],85 ± 3.7
10,O=C1NC(=O)c2c1c1c3ccccc3n3c1c1c2c2ccccc2n1[C@H]1CC[C@@H]3O1,39.2 ± 11
11,C[C@@H](N)Cc1cnc[nH]1 [(R)-(-)- α-Methylhistamine dihydrobromide],89.841 ± 0.031
12,"c1ccc(CC(c2ccccc2)N2CCCCC2)cc1 (racemic) [(±)-1-(1,2-Diphenylethyl)piperidine maleate]",89.8 ± 6.6
13,CC(=O)[C@H]1CC[C@H]2[C@@H]3CC[C@H]4C[C@](C)(O)CC[C@]4(C)[C@H]3CC[C@]12C [Ganaxolone],95 ± 1.5
14,O[C@H]1[C@H](O)[C@@H](O)CN2CC[C@H](O)[C@H]12 [Castanospermine],82.95 ± 0.65
15,C[C@H]1CCC/C=C/[C@@H]2C[C@H](O)C[C@H]2[C@H](O)/C=C/C(=O)O1 [Brefeldin A],45.4 ± 4
16,O=[N+]([O-])c1cc(O)c(O)c([N+](=O)[O-])c1,95.7 ± 4.9
17,NC1(c2ccccc2Cl)CCCCC1=O (stereo not given) [Norketamine hydrochloride],97.41 ± 0.47
18,C[C@@]12C(=O)OC(=O)[C@]1(C)[C@H]1CC[C@@H]2O1 [Cantharidin],19.7 ± 1.6
19,c1ccc2c(c1)[I+]c1ccccc1-2 [Diphenyleneiodonium chloride],30.8 ± 3.4
20,NC(=S)N/N=C/c1coc2ccccc2c1=O.[Cl][Cu][Cl],98.2 ± 1.8
21,Oc1ccc2c3c1O[C@H]1c4[nH]c5ccccc5c4C[C@@]4(O)[C@@H](C2)N(CC2CC2)CC[C@]314 [Naltrindole hydrochloride],81.09 ± 0.49
22,O=C1NC(=O)c2c1c1c3ccccc3[nH]c1c1[nH]c3ccccc3c21 [Arcyriaflavin A],83.56 ± 0.33
23,Oc1ccc2c3c1O[C@H]1c4[nH]c5c(c4C[C@@]4(O)[C@@H](C2)N(CC2CC2)CC[C@]314)C[C@@]1(O)[C@H]2Cc3ccc(O)c4c3[C@@]1(CCN2CC1CC1)[C@H]5O4 [nor-Binaltorphimine dihydrochloride],85.23 ± 0.22
24,NCCc1c[nH]c2ccc(C(N)=O)cc12 [5-Carboxamidotryptamine maleate],91.33 ± 0.078
25,CC(C)NCC(O)c1ccc(N)c(C#N)c1 (stereo not given) [Cimaterol],84.5 ± 2.1
